The supplement of paper PMC7866885, “A novel bicyclic 2,4-diaminopyrimidine inhibitor of Streptococcus suis dihydrofolate reductase” (PeerJ, 2021)
± gives the standard deviation.

Tests used:
[1] = test system: Streptococcus suis HE06; experiment: percent growth relative to DMSO control; higher = less growth inhibition; details: 10 µM; incubation time 18 h
Procedure: (§1)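 CLSI broth microdilution: 5x10^4 CFU of Streptococcus suis (strain P1/7 or HE06) incubated with 10 µM Pathogen Box compound in cation-adjusted Mueller Hinton broth, 37 °C, 5% CO2, 18 h. Growth read as OD600 and expressed as percent of the DMSO-treated control (100%); mean ± SD of three independent experiments.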

[2] = test system: Streptococcus suis P1/7; experiment: as above; details: 10 µM; incubation time 18 h
Procedure: as §1

SMILES	percent growth [1]	percent growth [2]
COc1cccc(-n2nnnc2S(=O)(=O)Cc2ccccc2)c1	33.8 ± 19%	64.7 ± 47%
Cc1ccc2oc(-c3cc(NC(=O)Cc4ccccc4)ccc3Cl)nc2c1	93.1 ± 13%	78.5 ± 4%
COc1ccc(N(CCc2cccc(C)n2)C(=O)C2CCCCC2)cc1	115 ± 37%	105 ± 28%
Cc1ccc(NC(=O)CC2COc3ccccc3O2)cc1Cl (stereo unspecified)	96.4 ± 1.4%	95.7 ± 33%
Clc1ccc(-n2cc(COc3ccnc4ccccc34)nn2)cc1	84.2 ± 6%	77.9 ± 13%
CCc1ccc(C(NCc2nc(N)nc(N(C)C)n2)C(C)C)cc1 (stereo unspecified)	12.8 ± 16%	4.17 ± 0.94%
c1ccc(Oc2ccc(-c3cc(N4CCNCC4)[nH]n3)cc2)cc1	106 ± 35%	67.6 ± 28%
CCCn1c(NC(=O)c2ccc3ccccc3n2)nc2ccccc21	0%	0.618 ± 1.5%
CC1=Nc2ccc(Cl)cc2C(c2ccccc2)N1CCNC(=O)CN(C)C (stereo unspecified)	84.8 ± 4.2%	84.5 ± 16%
O=C(NCc1ccco1)N1CCN(Cc2ccc(Cl)s2)CC1	97.2 ± 4.8%	91.1 ± 21%
O=C(Nc1cnc2ccccc2c1)c1cccc(-n2cnnn2)c1	110 ± 2.4%	106 ± 28%
O=C([C@@H](c1ccc(Cl)cc1)c1cccnc1)N1CCN(c2ccc(C(F)(F)F)cc2)CC1	89 ± 10%	75.6 ± 12%
Cc1cccc(-c2nc(Nc3ccncn3)c3sccc3n2)n1	0.0155 ± 0.027%	0.888 ± 0.29%
COc1ccc(S(=O)(=O)Nc2ccc(CN3CCN(C(=O)c4cccc(C#N)c4)CC3)cc2)cc1	103 ± 16%	118 ± 47%
COc1cccc(NC(=O)c2c(NC(=O)c3cccnc3)sc3c2CCC3)c1	98.2 ± 24%	86.6 ± 15%
Cc1ccc(S(=O)(=O)n2cc(-c3ccnc(N)c3)c3cc(Br)cnc32)cc1	95.2 ± 32%	61.5 ± 15%
O=C(NCCc1c[nH]c2ccccc12)c1cc2ccccc2oc1=O	104 ± 6%	74.1 ± 8.7%
CNc1cc(C)nc(C2CN(C(=O)c3n[nH]c4ccccc34)CCO2)c1 (stereo unspecified)	89.6 ± 5.4%	105 ± 50%
CCS(=O)(=O)N(Cc1ccco1)Cc1cc2ccc(C)cc2nc1O	90.6 ± 1.9%	77.1 ± 19%
O=C(C(Cc1c[nH]c2ccccc12)NS(=O)(=O)c1ccc(Cl)cc1)N1CCCCC1 (stereo unspecified)	89.3 ± 4.7%	120 ± 43%
Clc1ccc(CN2CCN(C3=NCCN3)CC2)cc1Cl	89 ± 2.1%	72.2 ± 28%
Cc1cc(C)n(-c2ccc(NC(=O)C3CCN(Cc4cnc(C)s4)CC3)cc2)n1	95.3 ± 24%	65.6 ± 19%

SMILES	percent growth [1]	percent growth [2]
N#Cc1ccc(-c2ccc(OCC(N)=O)cc2)cc1	91.4 ± 11%	94.4 ± 35%
CCOc1ccccc1C(=O)Nc1cccc(-c2nc3ncccn3c2C)c1	88.1 ± 24%	71.6 ± 8.8%
Nc1nccc2ccc(Oc3ccncc3)cc12	97.4 ± 7%	84.2 ± 8.7%
Cc1cc(NCC(C)C)c2n[nH]c(-c3ccccc3)c2n1	81.1 ± 5.3%	122 ± 79%
N=C(N)c1ccc(OCCCCCOc2ccc(C(=N)N)cc2)cc1	146 ± 200%	37.1 ± 32%
N#Cc1ccc(-c2cnc(N)c(-c3ccc(C(N)=O)cc3)n2)cc1	114 ± 46%	73.1 ± 4.3%
OCc1ccc(-c2cncc(Nc3cccc(Cl)c3)c2)cc1	88 ± 13%	69.8 ± 33%
CS(=O)(=O)N1CCC(CCn2nc(Cc3cccc4ccccc34)c3c(N)ncnc32)CC1	90.3 ± 15%	100 ± 38%
O=C(NCc1cc(Cl)cc(Cl)c1)c1c(C(F)(F)F)nc2ccccn12	84.6 ± 3.8%	60.6 ± 20%
CC1CC1C(=O)NC1CCN(CC2(c3ccccc3)CCCCC2)CC1 (stereo unspecified)	76.8 ± 15%	71.1 ± 43%
O=C(Nc1ccc(F)c(-c2nc3cc(-c4ccccc4)cnc3[nH]2)c1)N1CCCC1	99.7 ± 36%	83.7 ± 5.5%
CCC(Sc1nc2ccccc2o1)C(=O)Nc1nccs1 (stereo unspecified)	0%	9.43 ± 16%
O=C(c1ccco1)N(CCCn1ccnc1)c1nc2c(Cl)cccc2s1	36.6 ± 38%	34.1 ± 59%
COc1ccccc1C(C)NCC(=O)Nc1cc(C(F)(F)F)ccc1Cl (stereo unspecified)	86.8 ± 5.4%	112 ± 23%
COc1ccc(-c2cnc3cnc(-c4cccc(OC(C)C)c4)cn23)cc1	59 ± 50%	25.7 ± 45%
COc1cc(NC(=O)Cc2nn(C)c(=O)c3ccccc23)ccc1Cl	82.8 ± 6.6%	108 ± 46%
CC(C)(C)n1nc(-c2ccccc2)c2c(N)ncnc21	79.7 ± 12%	84.5 ± 20%
Cc1nn2c(O)c3c(nc2c1-c1ccc(F)cc1)CCCC3	63.3 ± 22%	45.5 ± 21%
c1ccc(C[C@@H]2CN(c3nccc(Oc4ccc(-n5ccnc5)cc4)n3)CCN2)cc1	93.3 ± 12%	90.5 ± 21%
COc1ccc(-c2nc(-c3cccc(NC(=O)Cc4ccc(F)cc4)c3)no2)cc1OC	83 ± 3.5%	102 ± 57%
O=C1[C@@H](Oc2ccccc2)[C@@H](c2ccc(Cl)cc2)N1CCn1cnc2c(NCc3ccccc3)ncnc21	94.9 ± 4.6%	112 ± 21%
